# Compound activity (PubChem)
# Only some compounds are listed: those with a hit (about 9.5% of all), similar ones and a draw of the others.
# Pf growth 96h: P. falciparum growth inhibition at 96 hours. P. falciparum luciferase reporter growth, 96 h. Potency, µM (series often up to 28.7 µM), most hits filed as inhibitors. 6.9% of 320,000 active
#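 Delayed-death screen, second-generation endpoint: infected erythrocytes, 2% hematocrit, 0.05% parasitemia final; 96 hours at 37 C, 5% CO2; luciferase detection reagent; luminescence decrease equals reduced growth.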
# RE007 growth inh: less growth of the S. pombe RE007 Vpr strain; S. pombe RE007 Vpr strain, BacTiter-Glo ATP luminescence, 24 h; 0.21% of 360,000 active; AID 651644; Potency, µM (titrated, usually from 92.2 µM), hits mostly inhibitors; active means well fitted falling curve with a large enough effect; inconclusive means small, poorly fitted or top-dose-only effect; inactive means no such curve, though single readings can be large or run the other way; further: nearly all actives have a fitted effect of over 50% in size
#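 Fission yeast RE007 carrying one integrated HIV-1 vpr copy, seeded at OD 0.01 in PMG+AL medium with 23 nL pinned compound. Grown 24 h at 30 degrees; viability read by BacTiter-Glo luminescence after 5 min.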
# NS1 function inh: blocks influenza NS1 protein function. Potency, µM (top dose mostly 46.1 µM). 0.4% of 270,000 active. AID 2326; calls by dose curve; further: actives are rising curves; nearly all actives have a fitted effect of over 50% in size
#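 In this qHTS, NS1 from influenza A is expressed in budding yeast, where it slows growth. Cells are switched from glucose to 2% galactose medium (pH 6.0, -URA), treated with compound, and growth recovery is read at OD600.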
# SARS PLP yeast: SARS-CoV PLP inhibition in yeast; S. cerevisiae expressing SARS-CoV PLpro, growth rescue; Potency, µM (highest dose often 32.9 µM), most hits filed as activators; 0.19% of 330,000 active; AID 485353; calls by dose curve; further: nearly all actives have a fitted effect of over 55% in size
# Pf growth 48h: P. falciparum growth inhibition at 48 hours (one generation); P. falciparum luciferase growth in erythrocytes, 48 h; Potency, µM (highest dose often 28.7 µM), actives largely listed as inhibitors; 5.9% of 310,000 active; AID 504832
#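 Luminescence readout; reporter = integrated firefly luciferase in P. falciparum. RBC culture at 2% hematocrit, 0.1% parasitemia final, 37 C/5% CO2; decreased signal taken as growth inhibition.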
# Numbers stand for hits; i = inactive; ? = inconclusive; nt = not tested or not shown; [ ] = dose if it differs, or a comment. Unless noted, the call rests on the fitted dose curve; in most records, active means well fitted inhibition curve with a large enough effect; inconclusive means small, poorly fitted or top-dose-only effect, or another doubt; inactive means no such curve, though single readings can be large or run the other way.
SMILES,Pf growth 96h,RE007 growth inh,NS1 function inh,SARS PLP yeast,Pf growth 48h
CC(C)C1C(c2ccccc2)NC(c2ccccc2)CC1(O)c1ccc(F)cc1 (stereo unspecified),?,i,i,i,4.15µM
CCOc1ccc(-c2nnc(N(CC)C(=O)C3CCC3)s2)cc1,6.6µM,i,i,i,?
COCCN(C(=O)c1ccc(N(C)S(=O)(=O)c2ccc(C)cc2)cc1)c1c(N)n(CC(C)C)c(=O)[nH]c1=O,nt,i,nt,nt,nt
CCCCCCCCCCCCCCCC(=O)OC[C@H](O)[C@H]1OC[C@@H](O)[C@@H]1O,i,nt,nt,nt,i
COC(=O)[C@@]1(Cc2ccc(OC)cc2)[C@H]2c3cc(C(=O)N4CCCC4)n(Cc4ccc(C)c(F)c4F)c3C[C@H]2CN1C(=O)c1ccccc1,nt,i,nt,nt,nt
CCc1ccc(-c2cc(C)no2)cc1S(=O)(=O)NCCc1ccc(OC)c(OC)c1,11.7µM,i,i,i,i
CCCN(CCC)CCCNC(=S)Nc1ccc2nc(N3CCCC3)cc(C)c2c1,?,i,nt,i,1.5µM
CCCCCC[n+]1c(-c2ccc(Cl)cc2Cl)csc1Nc1ccccc1,?,i,i,i,1.17µM
Cc1ccc(NC(=O)CN(C)S(=O)(=O)c2ccc3c(c2)n(C)c(=O)c(=O)n3C)cc1,11.7µM,i,i,i,?
Cc1cccc(NC(=O)CSc2nnc(-c3ccncc3)n2C)c1,i,i,i,i,i
CS(=O)(=O)c1ccc(Cl)c(NC(=O)CCl)c1,?,i,nt,i,9.28µM
O=C(O)c1cccc(-c2nc3ccccc3[nH]2)c1,2.33µM,i,i,i,i
Cc1oc(-c2ccccc2F)nc1CS(=O)(=O)CC(=O)NCCCN1CCN(C)CC1,10µM,i,i,i,i
CC(NC(=O)c1ccc(Cl)c(S(=O)(=O)N2CCCCCC2)c1)c1cccnc1 (stereo unspecified),?,i,nt,i,12µM
NC(=O)C1=CC2C3C=CC2(O)C(=O)OC3O1 (stereo unspecified),nt,i,nt,nt,nt
c1ccc(-c2nc(NCCCN3CCOCC3)c3ccccc3n2)cc1,nt,i,i,i,?
Cn1c(-c2ccccc2)c[n+]2c1-c1ccccc1C2,?,i,i,i,0.59µM
O=C(Nc1nc(-c2ccccn2)cs1)c1cccc(S(=O)(=O)N2CCOCC2)c1,?,i,nt,i,1µM
Cc1ccc(CNC(=O)c2ccc([N+](=O)[O-])o2)cc1,8.3µM,?,i,i,?
CC(C)(N)C(=O)N[C@@H]1C(=O)N2[C@@H]1SC(C)(C)[C@H]2C(=O)O,nt,nt,i,nt,nt
COc1ccc(/C=N/N(C)C2=NCCN2)c(OC)c1OC,i,i,i,i,i
COc1ccc(OC)c(S(=O)(=O)Nc2cccc3ccc(O)cc23)c1,nt,i,nt,nt,nt
Cc1nn(Cc2c(F)c(F)c(F)c(F)c2F)c(C)c1NC(=O)c1nn(C)c(C)c1Br,i,i,i,i,i
Cc1csc2cc(-c3cccc([N+](=O)[O-])c3)c(-c3cccc([N+](=O)[O-])c3)c[n+]12,0.47µM,i,i,i,1µM
CC(C)Cc1ccc(C(C)C(N)=NCCc2ccccc2)cc1 (stereo unspecified),?,i,i,i,?
SMILES,Pf growth 96h,RE007 growth inh,NS1 function inh,SARS PLP yeast,Pf growth 48h
CCc1cc2c(=O)c(-c3cnn(-c4ccccc4)c3)c(C)oc2c(CN2CCCCC2)c1O,i,i,i,i,15µM
CC1=NN(c2ccccc2)C(=O)C1=Cc1ccccc1,nt,i,nt,nt,nt
COc1cc(S(=O)(=O)N2CCCCC2)ccc1NC(=O)c1ccccc1Cl,i,i,i,i,9.3µM
O=C(CSCc1nc2c(nnn2Cc2ccc(F)cc2)c(=O)[nH]1)Nc1cccc(C(F)(F)F)c1,i,i,i,i,i
CC(=O)c1ccc(OCC(=O)NC(=O)NC2CCCCC2)cc1,i,i,i,i,i
C/C=C/c1cccc(-c2nc(C(=O)NC3CCC3)cc3c2[C@@H](CCO)N(S(=O)C(C)(C)C)C3)c1 (stereo partly specified),nt,i,nt,nt,nt
COc1ccc(S(=O)(=O)N2CCN(c3ccc(F)cc3)CC2)cc1C(=O)N1CCOCC1,i,i,i,i,i
O=C(Nc1ccnn1C1CCN(CCCc2ccccc2)CC1)c1cccc(F)c1,i,i,i,i,?
N#Cc1ccccc1Cn1cc(C(=O)c2cccs2)c2ccccc21,i,i,i,i,15µM
CCOc1ccc(Br)cc1C(=O)N/N=C/c1cccc(C)n1,i,i,i,i,i
CCN(CC)S(=O)(=O)c1ccc(C(=O)NCc2n[nH]c(=S)n2-c2ccc(Cl)c(Cl)c2)cc1,?,i,nt,i,i
C[C@H]1CN([C@@H](C)CO)C(=O)c2cccc(NS(=O)(=O)c3cn(C)cn3)c2O[C@H]1CN(C)S(C)(=O)=O,nt,i,nt,i,nt
O=C(Nc1ccc2nc(-c3ccccc3)[nH]c2c1)c1cccs1,?,i,i,i,nt
Cc1cc(C)c(S(=O)(=O)N2CCN(CCN3C(=O)c4cccc5cccc(c45)C3=O)CC2)cc1[N+](=O)[O-],?,nt,i,i,i
CCCCC(=O)NCCc1ccc(OC)cc1,i,i,i,i,nt
COc1ccc(Cn2c(N)c(C#N)c3nc4ccccc4nc32)cc1,?,i,i,i,4.7µM
Cn1c(=O)n(Cc2ccccc2F)c(=O)c2c1nc1n2CCN1Cc1ccco1,8.3µM,i,nt,i,?
CC(C(=O)N1c2ccccc2Sc2ccccc21)n1nnc(-c2cccs2)n1 (stereo unspecified),nt,i,?,i,?
OC[C@H](O)[C@H](O)[C@@H](O)[C@@H](O)[C@@H]1SC(c2ccccc2)=NN1c1ccccc1,?,i,i,i,13.1µM
COc1ccc(C2C(C(C)=O)=C(C)N=c3s/c(=C\c4ccc5c(c4)OCO5)c(=O)n32)c(OC)c1 (stereo unspecified),nt,i,nt,nt,nt
O=[N+]([O-])c1cc(Cl)cc(/C=N/NC(=S)Nc2ccc(S(=O)(=O)N3CCOCC3)cc2)c1O,?,i,i,i,0.465µM
Clc1ccc(CSC2=NCCN2)cc1Cl,nt,nt,i,nt,nt
Cc1nc2oc3c(NCC4CCCO4)ncnc3c2c2c1COC(C)(C)C2 (stereo unspecified),i,i[3.69 µM],i,i,?
Cn1c(-c2nonc2N)nc2ccccc21,10µM,i,i,i,i
Cc1ccc(-n2c(=O)[nH]c3c(C(N)=O)nc(CC(C)C)nc32)cc1,1.7µM,i,i,i,?
CC(=O)c1cc(F)c(N2CCOCC2)cc1C,i,i,i,i,nt
N#C/C(=C\C=C\c1ccccc1)C(=O)N1CCCC1,?,i,i,i,7.4µM
